SARS PLpro yeast: qHTS of Yeast-based Assay for SARS-CoV PLP | Potency, µM (highest dose often 32.9 µM), without a hit: at the highest dose activity, positive = growth rescue, usual class: activators | 330,000 tested, 0.19% active | S. cerevisiae expressing SARS-CoV PLpro, growth rescue; note: potency is the fitted concentration of half-maximal effect; 0% is about no effect; nearly all actives have a fitted effect of over 55% in size
Pf growth 48h: Primary qHTS for delayed death inhibitors of the malarial parasite plastid, 48 hour incubation; P. falciparum luciferase growth in erythrocytes, 48 h; Potency, µM (series often up to 28.7 µM), inactives show at the top dose activity change, negative = inhibition, usual class: inhibitors; 310,000 tested, 5.9% active; active = well fitted inhibition curve with a large enough effect; inconclusive = small, poorly fitted or top-dose-only effect, or another doubt; inactive = no such curve, though single readings can be large or run the other way; note: potency is the fitted concentration of half-maximal effect; % is set by controls: 0 for no effect and ±100 for the full control effect
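Luminescence readout; reporter = integrated firefly luciferase in P. falciparum. RBC culture at 2% hematocrit, 0.1% parasitemia final, 37 C/5% CO2; decreased signal taken as growth inhibition.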
Pf growth 96h: Primary qHTS for delayed death inhibitors of the malarial parasite plastid, 96 hour incubation. Potency, µM (top dose mostly 28.7 µM), without a hit: at the top dose activity change, negative = inhibition, most hits filed as inhibitors. 320,000 tested, 6.9% active. P. falciparum luciferase reporter growth, 96 h; active = well fitted inhibition curve with a large enough effect; inconclusive = small, poorly fitted or top-dose-only effect, or another doubt; inactive = no such curve, though single readings can be large or run the other way; note: potency is the fitted concentration of half-maximal effect; % is set by controls: 0 for no effect and ±100 for the full control effect
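Parasite growth measured via integrated firefly luciferase reporter in P. falciparum. Infected erythrocytes at 2% hematocrit, 0.05% parasitemia final were treated 96 hours at 37 C under 5% CO2, and luminescence was read.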
Shiga toxin inh: A qHTS for Small Molecule Inhibitors of Shiga Toxin; Vero cells, Shiga toxin protein synthesis inhibition reporter; inhibition, % at 38.7 µM; 290,000 tested, 9.2% active; AID 2315, 2010; in the data active = inhibition mostly above about 28%, no sharp cut-off; inactive = mostly below about 43%; note: 0% is about no effect
NS1 function inh: qHTS Assay for Inhibitors of Influenza NS1 Protein Function | 270,000 tested, 0.4% active | Potency, µM (titrated, usually from 46.1 µM), for inactives: at the highest dose activity, positive = more growth; note: potency is the fitted concentration of half-maximal effect; actives are rising curves; nearly all actives have a fitted effect of over 50% in size
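In this qHTS, NS1 from influenza A is expressed in budding yeast, where it slows growth. Cells are switched from glucose to 2% galactose medium (pH 6.0, -URA), treated with compound, and growth recovery is read at OD600.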
CHX counter: Cycloheximide Counterscreen for Small Molecule Inhibitors of Shiga Toxin | 300,000 tested, 12% active | max response, % | cell reporter, cycloheximide protein synthesis inhibition counterscreen; in the data active = max response mostly above about 13%, no sharp cut-off; inactive = mostly below about 14%; note: read at 38.3 µM for the half of the compounds with a filed dose; 0% is about no effect
Starred values were filed as active, the others as inactive; ? = inconclusive; · = no result given; [ ] = another dose, or the depositor's remark. Shown are actives, neighbours in structure and some others; about 21% of the full set was active somewhere. Unless noted, calls come from the whole dose curve.

SMILES | SARS PLpro yeast | Pf growth 48h | Pf growth 96h | Shiga toxin inh | NS1 function inh | CHX counter
COC(=O)c1ccc(NC(=O)C2CCCCC2C(=O)O)cc1 (configuration not stated) | 2% | 0% | 35% | -4 | 2% | 1
O=C(N/N=C1/CCSC1)c1cccc([N+](=O)[O-])c1 | -1% | -8% | 8% | 50* | 6% | -1
Cc1cc(C(=O)O)ccc1N=Cc1c(O)ccc2ccccc12 | -6% | 49% | 12µM* | 25 | 14% | 10*
NNC(=O)c1cc2c(s1)-c1cc(Cl)ccc1SC2 | -1% | 9.3µM* | -4% | 39 | ? | 28*
O=C(CN(Cc1ccccc1)S(=O)(=O)c1ccc(F)cc1)NCc1ccccn1 | 0% | ? | ? | -15 | 0% | -6
Cc1cc(C(=O)N/N=C/C(Cl)=C/c2ccccc2)c(C)o1 | 1% | 9.3µM* | 10µM* | 43* | -4% | 27*
O=C(O)CCC(=O)Nc1nc2nccc(-c3ccccc3)n2n1 | 0% | 30% | 39% | 9 | -2% | -3
CC(=Nc1ccccc1O)c1sc2ccccc2c1O | -3% | ? | 15µM* | 67* | -74% | 33*
CC1CCCN(C(=O)COC(=O)c2cccc(NS(=O)(=O)c3ccccc3)c2)C1 (configuration not stated) | 3% | 4% | 18% | · | · | ·
O=C(c1ccc(-c2ccccc2)cc1)N1CCN(c2nc3ccccc3o2)CC1 | 1% | 20% | ? | 13 | -5% | 15*
COc1ccc(Cc2nnc(NC(=O)C3CCN(C(=O)c4ccco4)CC3)s2)cc1 | 1% | ? | 16% | -6 | 15% | 0
CN(C)/C=C/C(=O)c1ccc(Oc2ncccn2)cc1 | 1% | 14% | 23% | 39 | -3% | 5
CC(C)NC(=O)c1ccc(COCC(F)(F)C(F)F)cc1 | -15% | · | 13µM* | 19 | 0% | 22
Cc1c(Cc2ccccc2)c(=O)oc2c(C)c(OCC(=O)Nc3ccc(C#N)cc3)ccc12 | 6% | ? | 2.1µM* | -8 | 5% | -1
Cn1ncc(Br)c1NC(=O)Nc1ccccc1 | 0% | 3% | 30% | 10 | 0% | 5
Cc1cc(NS(=O)(=O)c2cc(Cl)sc2Cl)no1 | -4% | · | 20% | -4 | 0% | -5
COC(CNC(=O)CCc1c(C)nc2c(-c3ccccc3)c(C)nn2c1C)OC | -2% | 2%[0.00184 µM] | 5% | -2 | -3% | -4
Cc1nn(C)c(C(=O)NN)c1Cl | 1% | 47% | -19% | -18 | · | -2
O=C(CCCc1ccccc1)NCCS(=O)(=O)N1CCN(c2ccccc2F)CC1 | -2% | 2% | 9% | · | · | ·
COc1ccc(C(=O)NC2CCCCCC2)cc1S(=O)(=O)Nc1ccc(Br)cc1 | 2% | ? | · | 56* | -2% | 18*
Cc1nc2ccc(S(=O)(=O)NCC(=O)N3CCCC(C)C3)cc2s1 (configuration not stated) | 3% | -6% | ? | 1 | 8% | 2
CCOc1ccc2cc(C#N)c(SCC(=O)NC(C)CC)nc2c1 (configuration not stated) | -1% | 3% | 7.4µM* | -22 | -3% | -2
CCOC(=O)c1ccc(N2C(=O)CC(C)(CC)CC2=O)cc1 | 0% | ? | 39% | -6 | ? | -4
CC(C)=CC(=O)OCc1cc([N+](=O)[O-])cc2c1OCOC2 | -3% | 90% | 132% | 88* | · | 65*
CCOc1ccc(N2Cc3ccccc3C2)cc1 | -1% | ? | 7.4µM* | 116 | -9% | 39*
Cc1cc(C)n(-c2nnc(NC(C)(C)C)nn2)n1 | -8% | 209% | 181% | 54* | -3% | 26*
Cc1cc(C)cc(N2C(=O)C3C4C=CC(C4)C3C2=O)c1 (configuration not stated) | -2% | -14% | 68% | -14 | -3% | -1

Source: PubChem
